Whole data set: some 140,000 sequences, median “enrichment ratio after two sorts for PhoP signalling” near 0, cut for the highest 2% near 11. The list comes from a sample in which the highest values are over-represented; it also holds similar and randomly drawn sequences.
B1: PhoQ; a variant is named by its letters at X, in order, P23837 (parent)
chain: MKKLLRLFFPLSLRVRFLLATAAVVLVLSLAYGMVALIGYSVSFDKTTFRLLRGESNLFYTLAKWENNKLHVELPENIDKQSPTMTLIYDENGQLLWAQRDVPWLMKMIQPDWLKSNGFHEIEADVNDTSLLLSGDHSIQQQLQEVREDDDDAEMTHSVAVNVYPATSRMPKLTIVVVDTIPVELKSSYMVWSWFIYVLSANLLLVIPLLWVAAWWSLRPIEALAKEVRELEEHNRELLNPATTRELTSLVRNLNRLLKSERERYDKYRTTLTDLTHSLKTPLXXLQXXLRSLRSEKMSVSDAEPVMLEQISRISQQIGYYLHRASMRGGTLLSRELHPVAPLLDNLTSALNKVYQRKGVNISLDISPEISFVGEQNDFVEVMGNVLDNACKYCLEFVEISARQTDEHLYIVVEDDGPGIPLSKREVIFDRGQRVDTLRPGQGVGLAVAREITEQYEGKIVAGESMLGGARMEVIFGRQHSAPKDE

Variants of: B1
Assay: enrichment ratio after two sorts for PhoP signalling (ratio (wild type AVST 3.29)); higher = more functional
Conditions: with PhoP (E. coli)

Row | Variant | enrichment ratio
1 | WFNQ | ≤ 0.25
2 | HCCF | ≤ 0.25
3 | TQED | ≤ 0.25
4 | TQGD | 2.92
5 | TQVG | 12.2
6 | NQVC | ≤ 0.25
7 | TQEG | ≤ 0.25
8 | TQWG | 18.3
9 | TGWG | 5.4
10 | WQVC | ≤ 0.25
11 | TQVC | 14.3
12 | TQVA | 3.07
13 | TQMD | 63
14 | KSWG | ≤ 0.25
15 | IQCQ | ≤ 0.25
16 | ACAH | 4.6
17 | GLLF | 4.76
18 | NFMP | ≤ 0.25
19 | LLRY | ≤ 0.25
20 | VNTC | ≤ 0.25
21 | IRDH | ≤ 0.25
22 | EIET | ≤ 0.25
23 | MPTT | ≤ 0.25
24 | KEKC | ≤ 0.25

Row | Variant | enrichment ratio
25 | VMIT | ≤ 0.25
26 | TQQG | 16.8
27 | KSQG | ≤ 0.25
28 | TQSG | 22.2
29 | PVSG | ≤ 0.25
30 | TQMQ | 24.2
31 | LAQG | ≤ 0.25
32 | IQMQ | ≤ 0.25
33 | NVSG | ≤ 0.25
34 | TQVQ | 13.8
35 | TQMI | 6.9
36 | WQVQ | ≤ 0.25
37 | IQVQ | ≤ 0.25
38 | GHDF | ≤ 0.25
39 | PFFG | ≤ 0.25
40 | QSAN | ≤ 0.25
41 | HQRF | ≤ 0.25
42 | YLKI | ≤ 0.25
43 | YYVE | ≤ 0.25
44 | YDMW | ≤ 0.25
45 | QNMD | ≤ 0.25
46 | TQMG | 32.5
47 | WQAG | ≤ 0.25
48 | NQMA | ≤ 0.25

Row | Variant | enrichment ratio
49 | TQMV | 7.29
50 | KQAG | ≤ 0.25
51 | TQAG | 28.2
52 | TQMA | 12.7
53 | TQQR | ≤ 0.25
54 | SQMA | 8.75
55 | EPSH | ≤ 0.25
56 | CFVH | ≤ 0.25
57 | RDRE | ≤ 0.25
58 | NQHC | ≤ 0.25
59 | RVAA | ≤ 0.25
60 | LDQA | ≤ 0.25
61 | DWTN | ≤ 0.25
62 | TQTN | 15.4
63 | TQEN | ≤ 0.25
64 | KQLN | ≤ 0.25
65 | TQWN | 10.1
66 | TQQN | 14.8
67 | TQFN | 14.2
68 | NVTN | ≤ 0.25
69 | FQFN | ≤ 0.25
70 | EQLN | ≤ 0.25
71 | NQFN | ≤ 0.25
72 | TQLN | 13.2

Row | Variant | enrichment ratio
73 | VGED | ≤ 0.25
74 | FPIP | ≤ 0.25
75 | WVYL | ≤ 0.25
76 | IRTL | ≤ 0.25
77 | NQCN | ≤ 0.25
78 | EQCN | ≤ 0.25
79 | TQCN | 24.9
80 | YYPA | ≤ 0.25
81 | DFPF | ≤ 0.25
82 | YTGA | ≤ 0.25
83 | NHMA | 16.2
84 | YTMA | ≤ 0.25
85 | GGMA | ≤ 0.25
86 | TTGA | 12.6
87 | THMA | 6.15
88 | WIMA | ≤ 0.25
89 | ITGA | ≤ 0.25
90 | TGMA | 26.1
91 | NEMA | ≤ 0.25
92 | RGMA | ≤ 0.25
93 | TTMA | 13.4
94 | LFNF | ≤ 0.25
95 | DMIQ | ≤ 0.25
96 | LEWL | ≤ 0.25

Row | Variant | enrichment ratio
97 | ADCH | 9.13
98 | GPHV | ≤ 0.25
99 | TGWN | ≤ 0.25
100 | PMPR | ≤ 0.25
101 | KQFD | ≤ 0.25
102 | WFVI | ≤ 0.25
103 | RFQA | ≤ 0.25
104 | VHFG | ≤ 0.25
105 | EVCW | ≤ 0.25
106 | AHMA | ≤ 0.25
107 | ATMA | 1.82
108 | AIMA | 12.1
109 | EPIW | ≤ 0.25
110 | NQNT | ≤ 0.25
111 | SSLT | 12
112 | KSVT | ≤ 0.25
113 | SSLS | 11.4
114 | SSAT | 8.03
115 | STVT | 0.835
116 | SSLA | 7.43
117 | SSLK | 5.98
118 | SSVT | 14.6
119 | SSNT | ≤ 0.25
120 | HWNL | ≤ 0.25

Row | Variant | enrichment ratio
121 | QGSH | 9.79
122 | TMLT | 1.84
123 | HPCD | ≤ 0.25
124 | SSRS | ≤ 0.25
125 | HMWA | ≤ 0.25
126 | LPNW | 0.366
127 | QQHW | ≤ 0.25
128 | THTR | ≤ 0.25
129 | CQLH | 27.9
130 | HKLH | ≤ 0.25
131 | MKLH | ≤ 0.25
132 | AHLH | ≤ 0.25
133 | AKLH | 14.6
134 | AQLH | 13.8
135 | TPLH | ≤ 0.25
136 | HQLH | ≤ 0.25
137 | KKLH | ≤ 0.25
138 | WQLH | ≤ 0.25
139 | RQLH | ≤ 0.25
140 | TKLH | 11.9
141 | PTHK | ≤ 0.25
142 | EMCT | ≤ 0.25
143 | CHLM | ≤ 0.25
144 | QVLK | ≤ 0.25

Row | Variant | enrichment ratio
145 | NHYM | ≤ 0.25
146 | SMHP | ≤ 0.25
147 | KYAQ | ≤ 0.25
148 | SMGQ | 11.7
149 | MMCY | ≤ 0.25
150 | SMGG | 1.44
151 | SMAQ | 15.5
152 | KMAQ | ≤ 0.25
153 | SMCI | 14.3
154 | SLCY | 2.99
155 | SMCS | 10.4
156 | SMCK | 9.85
157 | SMCY | 11.6
158 | GSEH | ≤ 0.25
159 | IYMF | ≤ 0.25
160 | IKKL | ≤ 0.25
161 | TQFP | ≤ 0.25
162 | KGRD | ≤ 0.25
163 | LVLT | ≤ 0.25
164 | VGSS | ≤ 0.25
165 | WDDM | ≤ 0.25
166 | GMHA | ≤ 0.25
167 | SMSA | 14.6
168 | SMPL | ≤ 0.25

Row | Variant | enrichment ratio
169 | SMPM | ≤ 0.25
170 | SMME | 14.6
171 | SMMD | ≤ 0.25
172 | SMCL | 16.6
173 | SMMY | 2.28
174 | SMTM | 14.9
175 | SMGL | 5.54
176 | SMSH | 9.89
177 | SMSQ | 11.1
178 | SMWM | ≤ 0.25
179 | LSHR | ≤ 0.25
180 | KFYP | ≤ 0.25
181 | KYSQ | ≤ 0.25
182 | KEDF | ≤ 0.25
183 | HKIL | ≤ 0.25
184 | EQYF | ≤ 0.25
185 | DLKR | ≤ 0.25
186 | IPGP | ≤ 0.25
187 | FPRY | ≤ 0.25
188 | GVMQ | 5.97
189 | SMCE | 11.7
190 | SMWI | ≤ 0.25
191 | SMGS | 1.09
192 | SMPE | 0.359

Row | Variant | enrichment ratio
193 | SLCW | 0.501
194 | SMCW | 19.6
195 | SMTA | 11.8
196 | SMIE | ≤ 0.25
197 | SMPI | 1.09
198 | SMCA | 15.3
199 | SMPA | ≤ 0.25
200 | SNCW | 10.3
201 | AKLD | ≤ 0.25
202 | VWSC | ≤ 0.25
203 | SVVD | ≤ 0.25
204 | RVNR | ≤ 0.25
205 | SMSI | 12.9
206 | SMSK | 2.79
207 | SMAV | 5.92
208 | SMSR | ≤ 0.25
209 | SMAE | 25.2
210 | KMAE | ≤ 0.25
211 | HLVA | ≤ 0.25
212 | AQPM | ≤ 0.25
213 | RVFT | ≤ 0.25
214 | NAGS | ≤ 0.25
215 | RQQG | ≤ 0.25
216 | TDMH | 18.2

Row | Variant | enrichment ratio
217 | TDCH | 11.9
218 | FDMH | ≤ 0.25
219 | FDCH | ≤ 0.25
220 | LTMH | 2.1
221 | LTCH | ≤ 0.25
222 | EPTI | ≤ 0.25
223 | MAHQ | ≤ 0.25
224 | EKMC | ≤ 0.25
225 | QRGH | ≤ 0.25
226 | QIYH | ≤ 0.25
227 | YTGH | ≤ 0.25
228 | QGGH | ≤ 0.25
229 | QIGH | 14
230 | SNTH | 7.23
231 | QITH | ≤ 0.25
232 | SRGH | ≤ 0.25
233 | QEGH | 24.6
234 | STGH | 17.1
235 | SNGP | ≤ 0.25
236 | SNGH | 23.3
237 | YAAS | ≤ 0.25
238 | QNYF | ≤ 0.25
239 | GMNL | ≤ 0.25
240 | SKVD | ≤ 0.25

Row | Variant | enrichment ratio
241 | LATP | ≤ 0.25
242 | DRAC | ≤ 0.25
243 | VPLT | ≤ 0.25
244 | GGVS | ≤ 0.25
245 | FTAL | 0.293
246 | QVGP | ≤ 0.25
247 | QVTH | ≤ 0.25
248 | QVGH | 15.9
249 | LEMS | 8.78
250 | LEGM | ≤ 0.25
251 | LEMK | ≤ 0.25
252 | LEMM | 11.3
253 | LEGG | ≤ 0.25
254 | LEIV | ≤ 0.25
255 | LEWI | 2.42
256 | LEEG | ≤ 0.25
257 | LEMG | 11.8
258 | LEMV | 12.9
259 | LEWV | 11.9
260 | LRMM | ≤ 0.25
261 | FPFR | ≤ 0.25
262 | FVFS | ≤ 0.25
263 | GEKH | ≤ 0.25
264 | QGKV | ≤ 0.25

Row | Variant | enrichment ratio
265 | SSGP | ≤ 0.25
266 | EPLM | ≤ 0.25
267 | ALDK | ≤ 0.25
268 | TQLC | 13.1
269 | EQNV | ≤ 0.25
270 | TQQT | 6.08
271 | NQLC | ≤ 0.25
272 | IQAH | ≤ 0.25
273 | TQAH | 13.3
274 | TQAT | 12.7
275 | WQLC | ≤ 0.25
276 | IQNV | ≤ 0.25
277 | NQAH | ≤ 0.25
278 | TQWT | 0.56
279 | TQNV | 14.2
280 | MGKS | ≤ 0.25
281 | INSM | 0.298
282 | IPGV | ≤ 0.25
283 | PQPN | ≤ 0.25
284 | FQNC | ≤ 0.25
285 | NNRL | ≤ 0.25
286 | EKQI | ≤ 0.25
287 | RWFN | ≤ 0.25
288 | NWQL | ≤ 0.25

Row | Variant | enrichment ratio
289 | VDAW | ≤ 0.25
290 | RNYN | ≤ 0.25
291 | FRWR | ≤ 0.25
292 | WYYY | ≤ 0.25
293 | TQNI | ≤ 0.25
294 | TQNS | 12.8
295 | TQET | ≤ 0.25
296 | TQNY | 6.18
297 | TQAA | 3.31
298 | LAAD | ≤ 0.25
299 | TQLQ | 5.05
300 | TQLS | 17.6
301 | TQAD | 11.6
302 | TQNW | ≤ 0.25
303 | TQNT | 15.4
304 | TQRA | ≤ 0.25
305 | PAWD | ≤ 0.25
306 | SEAL | 7.85

Source: a collection of fitness landscapes (doi:10.1126/science.1257360)
